Results on four compounds are retold here after PubChem BioAssay.

A short description of experiment [1]: compounds binding Alexa647 anti-His antibody – biochemical, small-molecule microarray, 635 nm fluorescence, artefact control for SMM control protein annotation, primary screen (AID 1128).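 Note: score merges feature fluorescence with signal-to-noise for each printed compound spot.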 The settings on record: higher = more signal.
Experiment [2] relates to Human papillomavirus type 1a E7 protein (residues 1-88). Put plainly: HPV1a E7 small-molecule binders, primary screen, biochemical, small-molecule microarray, residues 1-88, 635 nm (AID 1129). The following applies: small-molecule microarray binding, fluorescence 635 nm; higher = more signal.
The target in experiment [3] is Focal adhesion kinase 1 (Homo sapiens) (UniProt Q05397). Kind of experiment: PTK2 protein binding on printed compound slides – biochemical, small-molecule microarray, 635/667 nm fluorescence, BSA, DTT, primary screen (AID 1130).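 Note: composite of spot emission at 667 nm and signal to noise over triplicate slides.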 The settings on record: 635 nm fluorescence, higher = more signal.
Sequence of Focal adhesion kinase 1 (Homo sapiens) (Q05397 whole entry, looked up): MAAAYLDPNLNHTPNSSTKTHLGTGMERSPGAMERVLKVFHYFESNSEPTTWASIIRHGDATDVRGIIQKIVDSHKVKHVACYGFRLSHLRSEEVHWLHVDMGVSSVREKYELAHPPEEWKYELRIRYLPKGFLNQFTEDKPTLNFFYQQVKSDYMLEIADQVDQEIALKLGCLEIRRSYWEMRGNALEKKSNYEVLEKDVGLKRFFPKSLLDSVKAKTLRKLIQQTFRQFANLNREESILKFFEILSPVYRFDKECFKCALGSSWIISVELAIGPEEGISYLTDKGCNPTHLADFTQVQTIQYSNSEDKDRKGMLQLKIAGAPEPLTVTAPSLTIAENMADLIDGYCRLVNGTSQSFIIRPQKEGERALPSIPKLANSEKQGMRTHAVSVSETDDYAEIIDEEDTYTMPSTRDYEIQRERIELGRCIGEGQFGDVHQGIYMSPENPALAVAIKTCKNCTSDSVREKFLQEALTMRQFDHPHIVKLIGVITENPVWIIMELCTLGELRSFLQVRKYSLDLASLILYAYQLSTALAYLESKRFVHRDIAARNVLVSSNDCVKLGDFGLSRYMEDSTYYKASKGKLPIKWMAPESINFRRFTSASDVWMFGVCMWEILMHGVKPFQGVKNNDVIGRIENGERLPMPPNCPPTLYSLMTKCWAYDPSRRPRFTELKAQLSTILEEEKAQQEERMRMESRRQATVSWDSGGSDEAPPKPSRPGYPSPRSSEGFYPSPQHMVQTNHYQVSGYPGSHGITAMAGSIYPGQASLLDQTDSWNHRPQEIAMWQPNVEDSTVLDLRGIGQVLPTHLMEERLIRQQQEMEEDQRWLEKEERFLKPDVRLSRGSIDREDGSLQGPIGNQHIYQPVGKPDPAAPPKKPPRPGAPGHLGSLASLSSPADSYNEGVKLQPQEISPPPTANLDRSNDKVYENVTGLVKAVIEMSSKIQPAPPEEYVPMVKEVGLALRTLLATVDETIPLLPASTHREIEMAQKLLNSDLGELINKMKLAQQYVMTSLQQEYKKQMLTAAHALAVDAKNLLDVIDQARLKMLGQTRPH
Experiment [4] deals with Fibrinogen (Alexa647-labelled). Put plainly: Alexa647-fibrinogen binding to printed small molecules – biochemical, small-molecule microarray, 635/667 nm fluorescence, artefact control for SMM control-protein annotation, profiling panel (AID 1131).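 Note: z-score merges 667 nm fluorescence with per-spot signal-to-noise over triplicate slides.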 The following applies: fibrinogen-A647 binding fluorescence, higher = more signal.
Experiment [5] has as its target Follistatin (Homo sapiens) (UniProt P19883). Kind of experiment: FST protein binding to printed compounds – biochemical, small-molecule microarray, 635/667 nm fluorescence, primary screen (AID 1132). The following applies: 635 nm fluorescence, higher = more signal.
In experiment [6] the target is Fibroblast growth factor 2 (Homo sapiens) (UniProt P09038). Put plainly: basic fibroblast growth factor binding to printed compounds – biochemical, small-molecule microarray, 635/667 nm fluorescence, primary screen (AID 1133). The following applies: FGF2, fluorescence 635/667, higher = more signal.
Sequence of Fibroblast growth factor 2 (Homo sapiens) (P09038 whole entry, looked up): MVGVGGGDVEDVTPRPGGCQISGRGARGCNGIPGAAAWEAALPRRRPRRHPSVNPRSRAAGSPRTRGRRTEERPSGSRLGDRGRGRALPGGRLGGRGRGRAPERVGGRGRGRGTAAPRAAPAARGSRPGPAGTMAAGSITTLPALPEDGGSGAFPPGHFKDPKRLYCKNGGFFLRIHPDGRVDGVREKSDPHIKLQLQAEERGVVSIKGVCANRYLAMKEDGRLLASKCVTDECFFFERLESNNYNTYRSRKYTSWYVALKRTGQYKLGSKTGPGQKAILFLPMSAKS
The nature of experiment [7]: JC-1 mitochondrial potential readout, lung cancer cells – cell-based, A549, JC-1 fluorescence, basal, 24 h, 100 nL, profiling panel (AID 1138).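 Note: A549 lung adenocarcinoma cells under basal conditions with no added stimulus; test concentration not given here.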 The following applies: higher = more signal.
For a further experiment, the system named is Lefty1. Kind of experiment: Lefty1 protein binding to printed compounds – biochemical, small-molecule microarray, 635/667 nm fluorescence, primary screen (AID 1139). The following applies: fluorescence 635/667, higher = more signal.
The test system of experiment [8] is wheat germ agglutinin (Triticum aestivum), Alexa647-labelled. Put plainly: Alexa647-WGA lectin binding to printed small molecules – biochemical, small-molecule microarray, 635/667 nm fluorescence, artefact control for SMM control-protein annotation, profiling panel (AID 1140).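 Note: score merges 667 nm feature emission with signal to noise over triplicate slides.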 The settings on record: WGA-A647 binding, 635 nm fluorescence, higher = more signal.
Experiment [9] has as its target Luciferin 4-monooxygenase (Photinus pyralis) (UniProt P08659). Put plainly: inhibition of purified Photinus pyralis luciferase – biochemical, luminescence, purified enzyme, 2006 set, primary screen (AID 1141).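 Note: cell-free assay with purified firefly luciferase at 100 ng per well in PBS; test concentration not given here.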 The following applies: purified firefly luciferase, SteadyGlo luminescence, 30 min; higher = more signal, called active from +8 up or from −8 down.
Experiment [10] concerns Wnt5a (protein binding on small-molecule microarray). Kind of experiment: small molecules binding Wnt5a protein – biophysical, small-molecule microarray, 635/667 nm fluorescence, primary screen (AID 1142).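 Note: fluorescence read at 667 nm with signal to noise per printed feature.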 The following applies: 635 nm fluorescence, higher = more signal.
A short description of experiment [11]: ATP-based viability of Huh7 replicon cells – cell-based, CellTiter-Glo luminescence, basal, 48 h, cytotoxicity control for HCV replication inhibitor project, primary screen (AID 1143).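 Note: Huh7 hepatoma cells carrying a hepatitis C replication reporter with no stimulus; test concentration not given here.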 The following applies: higher = more signal, called active from +8 up or from −8 down. (Replicon systems follow genome replication, usually without infectious particles.)
Experiment [12] is described as follows: Pseudomonas biofilm growth suppression – PAO1 strain, BacTiter-Glo luminescence, LB-PBS, primary screen (AID 1144). The settings on record: P. aeruginosa PAO1 biofilm, 12 h, higher = more signal.
Experiment [13] can be described thus: basal CRE-LacZ reporter activity in PC12 – cell-based, unstimulated, primary screen (AID 1145). The following applies: no forskolin, luminescence, 4.5 h, higher = more signal, called active from +8 up or from −8 down.
The nature of experiment [14]: forskolin-driven CRE-LacZ activity in PC12 – cell-based, CRE-LacZ reporter, forskolin-stimulated, primary screen (AID 1146).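 Note: PC12 cells with 6xCRE LacZ reporter stimulated by forskolin 10 µM; beta-galactosidase reporter signal reflecting CREB driven transcription.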 The settings on record: luminescence, 4.5 h, higher = more signal, called active from +8 up or from −8 down.
In experiment [15] the target is Streptavidin (Streptomyces avidinii) (UniProt P22629). Kind of experiment: compounds binding control protein streptavidin – biophysical, small-molecule microarray, 635/667 nm fluorescence, artefact control for SMM compound annotation, primary screen (AID 1147).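 Note: signal reflects streptavidin binding to arrayed compounds as a control protein.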 The settings on record: higher = more signal.
Sequence of Streptavidin (Streptomyces avidinii) (P22629 whole entry, looked up): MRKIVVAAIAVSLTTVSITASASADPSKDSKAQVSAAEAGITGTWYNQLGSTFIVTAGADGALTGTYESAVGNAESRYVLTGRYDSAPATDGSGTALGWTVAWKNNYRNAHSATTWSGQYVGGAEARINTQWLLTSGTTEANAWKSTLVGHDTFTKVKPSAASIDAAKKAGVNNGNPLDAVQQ
Experiment [16] in a line: probe aInhba binding on compound microarray – biochemical, small-molecule microarray, 635/667 nm fluorescence, primary screen (AID 1148).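 Note: score merges 667nm spot fluorescence with signal-to-noise for antibody binding to printed compounds.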 The settings on record: higher = more signal.
The target of experiment [17] is Torsin-1A (Homo sapiens) (UniProt O14656). Put plainly: TOR1A wild-type binding on microarray – cell lysate, small-molecule microarray, lysate, 635/667 nm, primary screen (AID 1149). The settings on record: COS7 hTOR1A-WT lysate, 635 nm fluorescence, higher = more signal.
Sequence of Torsin-1A (Homo sapiens) (O14656 whole entry, looked up): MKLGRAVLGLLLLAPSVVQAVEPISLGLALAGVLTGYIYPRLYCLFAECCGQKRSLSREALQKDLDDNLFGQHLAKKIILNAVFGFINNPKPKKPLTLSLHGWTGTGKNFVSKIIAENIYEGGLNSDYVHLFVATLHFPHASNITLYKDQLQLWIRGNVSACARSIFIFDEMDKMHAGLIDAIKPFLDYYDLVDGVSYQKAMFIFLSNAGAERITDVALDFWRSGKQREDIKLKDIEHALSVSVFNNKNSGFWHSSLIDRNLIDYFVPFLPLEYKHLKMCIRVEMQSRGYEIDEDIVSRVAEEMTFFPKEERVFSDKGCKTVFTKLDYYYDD
For experiment [18] the target is unchanged. Put plainly: torsin A mutant lysate binding on microarrays – cell lysate, small-molecule microarray, COS7 lysate, 635/667 nm fluorescence, primary screen (AID 1150).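 Note: score pools 667 nm emission and signal to noise measuring lysate protein binding.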 The following applies: COS7 hTOR1A mutant lysate, 635 nm fluorescence, higher = more signal.
For experiment [19], the system named is Sonic hedgehog protein (Shh). Kind of experiment: Sonic hedgehog microarray binding compounds – biochemical, small-molecule microarray, 635/667 nm fluorescence, primary screen (AID 1151).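 Note: Shh protein binding to compounds spotted on small-molecule microarray slides; score combines spot fluorescence intensity with signal-to-noise across triplicate slides.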 The following applies: 635 nm fluorescence, higher = more signal.

Active and inactive are the calls of the source. Unless noted, the rule behind the calls is not given here.

Sequence of Luciferin 4-monooxygenase (Photinus pyralis) (P08659 whole entry, looked up): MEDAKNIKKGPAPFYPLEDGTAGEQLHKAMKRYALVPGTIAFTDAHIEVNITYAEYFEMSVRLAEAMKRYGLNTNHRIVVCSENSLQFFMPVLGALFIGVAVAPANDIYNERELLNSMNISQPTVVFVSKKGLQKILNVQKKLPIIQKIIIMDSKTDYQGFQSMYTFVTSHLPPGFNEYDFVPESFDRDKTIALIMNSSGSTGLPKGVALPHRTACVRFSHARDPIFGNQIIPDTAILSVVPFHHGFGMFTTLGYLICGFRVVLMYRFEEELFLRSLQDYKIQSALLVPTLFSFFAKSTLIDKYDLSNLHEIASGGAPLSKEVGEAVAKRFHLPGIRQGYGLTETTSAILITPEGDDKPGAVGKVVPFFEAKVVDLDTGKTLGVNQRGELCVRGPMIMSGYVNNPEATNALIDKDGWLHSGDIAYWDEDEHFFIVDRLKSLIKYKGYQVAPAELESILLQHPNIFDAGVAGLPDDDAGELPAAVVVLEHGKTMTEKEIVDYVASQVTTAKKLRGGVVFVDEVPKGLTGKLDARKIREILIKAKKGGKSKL
Sequence of Follistatin (Homo sapiens) (P19883 whole entry, looked up): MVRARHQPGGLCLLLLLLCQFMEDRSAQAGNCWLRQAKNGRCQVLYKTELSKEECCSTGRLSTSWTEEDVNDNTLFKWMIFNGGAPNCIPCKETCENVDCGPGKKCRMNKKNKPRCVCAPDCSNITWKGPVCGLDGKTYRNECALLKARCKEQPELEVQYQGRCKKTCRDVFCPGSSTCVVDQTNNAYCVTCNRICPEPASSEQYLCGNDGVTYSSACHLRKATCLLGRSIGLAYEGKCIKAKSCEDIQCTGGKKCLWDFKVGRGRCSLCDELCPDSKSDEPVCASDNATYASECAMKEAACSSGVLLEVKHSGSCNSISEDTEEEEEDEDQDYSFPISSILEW

Turning to `C=C(CCCC)C(=O)CC[C@@H](OC(=O)c1ccccc1-c1ccccc1C(=O)O)c1ccc(OCCO)cc1`, the composite z-score was -0.54 in experiment [1]; 0.0862 in experiment [2]; -0.72 in experiment [3]; -0.277 in experiment [4]; 1.42 in [5]; 1.37 in [6]. Besides, the composite z-score is 0.797 in the experiment on Lefty1; 0.427 in experiment [8]; 0.27 in experiment [10]; -0.074 in experiment [15]; -0.128 in experiment [16]; 0.803 in the experiment with Torsin-1A (Homo sapiens) [17]. The composite z-score in the experiment with Torsin-1A (Homo sapiens) [18] amounted to 0.427; in [19], 0.586. The z-score was 0.118 in experiment [7]; -2.06 (inactive) in [9]; 0.142 (inactive) in [11]; -0.385 (inactive) in experiment [12]; -0.336 (inactive) in [13]; 1.8 (inactive) in [14].

On to `CCCCCCc1nc(-c2ccc(OC)nc2)cc2c1[Si](C(C)C)(C(C)C)O[C@H]2c1ccccc1`, for which the composite z-score in experiment [1] is -0.133; in experiment [2], -0.484; in experiment [3], 0.0202; in experiment [4] it was -0.51; in [5], 0.885; in experiment [6], 0.896. Besides, the composite z-score in the experiment on Lefty1 came out at 1.44; in experiment [8], 0.211; in experiment [10], 0.323; in [15], 0.111; in experiment [16], 0.136; in the experiment with Torsin-1A (Homo sapiens) [17], 0.0114. In addition, the composite z-score in the experiment with Torsin-1A (Homo sapiens) [18] was -0.234; in experiment [19], 1.21. For the same compound, the z-score is -0.959 in experiment [7]; 0.974 (inactive) in experiment [9]; -0.295 (inactive) in experiment [11]; 0.0731 (inactive) in experiment [12]; 0.773 (inactive) in experiment [13]; 0.03 (inactive) in experiment [14].

Take `COC(=O)[C@@]1(Cc2ccc(OC)cc2)[C@H]2c3cc(C(=O)N4CCCC4)n(Cc4ccc(C)c(F)c4F)c3C[C@H]2CN1C(=O)c1ccccc1`: the composite z-score in experiment [1] is 1.39; in experiment [2] it was 1.27; in experiment [3], 1.32; in [4], 0.97; in experiment [5], 0.884; in experiment [6] it was -0.294. Moreover, the composite z-score is -0.161 in the experiment on Lefty1; 1.32 in experiment [8]; 0.634 in experiment [10]; 1.81 in experiment [15]; 0.289 in experiment [16]; -0.429 with Torsin-1A (Homo sapiens) [17]. Besides, the composite z-score with Torsin-1A (Homo sapiens) [18] is 0.839; in experiment [19], -0.746. The z-score in experiment [7] was 1.41; in experiment [9], 1.44 (inactive); in experiment [11], -2.92 (inactive); in experiment [12], 0.605 (inactive); in experiment [13], -1.15 (inactive); in experiment [14], -0.572 (inactive).

As to `COCCOC(=O)N1C(=O)[C@@]2(c3cc(C#CCNC(N)=O)ccc31)[C@H](C(=O)Nc1nc3ccccc3s1)[C@H]1C(=O)O[C@H](c3ccccc3)[C@H](c3ccccc3)N1[C@@H]2c1ccc(OCCO)cc1`, the composite z-score is -0.187 in [1]; 0.669 in experiment [2]; 0.346 in experiment [3]; 0.901 in experiment [4]; 1.36 in experiment [5]; 1.08 in [6]. The composite z-score in the experiment with Lefty1 was 0.9; in [8], 0.677; in experiment [10], 0.341; in experiment [15], 0.664; in experiment [16] it was 0.261; with Torsin-1A (Homo sapiens) [17], -0.0017. In addition, the figures for the composite z-score (with Torsin-1A (Homo sapiens) [18]; in experiment [19]) were 0.452 and 0.969, respectively. In addition, the z-score in experiment [7] was -2.31; in experiment [9] it was -2.41 (inactive); in experiment [11], 0.759 (inactive); in experiment [12], -0.609 (inactive); in [13], -0.874 (inactive); in experiment [14], -0.274 (inactive).
